Experimental findings from PubChem BioAssay (NCATS) are described below.

Inconclusive results are not listed. A call without a number means that no potency is given here. Activity calls are given as the source filed them. The call rests on the fitted dose curve; in most records, active means well fitted cell-killing curve with a large enough effect; inconclusive means small, poorly fitted or top-dose-only effect, or effect the other way; inactive means no such curve, though single readings can be large or run the other way.
Potency means the concentration at half of the fitted maximal effect.

The first assay is described as follows: Quantitative High-Throughput drug screen in 47 multiple myeloma cell lines against the NCATS MIPE library collection: KMS28PE_JCRB cell viability assay (AID 1918983). Further: nearly all actives have a fitted effect of over 35% in size. The following applies: KMS28PE multiple myeloma viability, CellTiter-Glo ATP, 48 h; series mostly up to 45.8 µM. The essentials:
(§1)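 Inhibition of viability over 48 h was scored by ATP content (CellTiter-Glo) in 500-cell wells. Zero and full viability were defined by media-only and DMSO-only wells.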
For orientation: In ATP-based viability assays light output follows the ATP content of the culture.
In the case of `CC(C(C)N1CC(=O)NC(=O)C1)N1CC(=O)NC(=O)C1` (stereo not drawn), the Potency result was “inactive”.

Regarding `COc1cc2ncnc(Nc3cccc(Br)c3)c2cc1OC`, the Potency is 2.96 µM (active).

For the molecule `N#Cc1c(C2CCNCC2)cc(-c2c(O)cccc2OCC2CC2)nc1N`, the Potency was 26.4 µM (active).

Regarding `CCn1c(=O)c2c(nc(C=Cc3ccc(OC)c(OC)c3)n2C)n(CC)c1=O`, the Potency result is “inactive”.

`COC(=O)C1C2CC3c4[nH]c5cc(OC)ccc5c4CCN3CC2CC(OC(=O)c2cc(OC)c(OC)c(OC)c2)C1OC` (stereo not drawn): the Potency is 14.8 µM (active).

Turning to `CC(=O)C1=C(O)C=C2Oc3c(C(C)=O)c(O)c(C)c(O)c3C2(C)C1=O` (stereo not drawn), the Potency entry is “inactive”.

For the molecule `NC(=O)c1ncn([C@@H]2O[C@H](CO)[C@@H](O)[C@@H]2O)c1N`, the Potency entry is “inactive”.

Turning to `CC(=CC(=O)Nc1ccccc1C(=O)O)c1ccc2ccccc2c1`, the Potency entry was “inactive”.

In the case of `COc1cc(CCc2cc(NC(=O)c3ccc(N4C[C@@H](C)N[C@@H](C)C4)cc3)n[nH]2)cc(OC)c1`, the Potency is 13.2 µM (active).

`C[C@@H](Cc1cc2c(c(C(N)=O)c1)N(CCCO)CC2)NCCOc1ccccc1OCC(F)(F)F`: the Potency result is “inactive”.

On to `C[C@]12CC[C@@H]3c4ccc(O)cc4CC[C@H]3[C@H]1CC[C@H]2O`, for which the Potency was 29.6 µM (active).

`C[C@H](NC(=O)[C@@H](O)c1cc(F)cc(F)c1)C(=O)N[C@@H]1C(=O)N(C)c2ccccc2-c2ccccc21`: the Potency result is “inactive”.

In the case of `N=c1ccn2c(n1)O[C@H]1[C@@H](O)[C@@H](CO)O[C@H]12`, the Potency result is “inactive”.

In the case of `NS(=O)(=O)OC[C@@H]1C[C@@H](n2ccc3c(N[C@H]4CCc5ccccc54)ncnc32)C[C@H]1O`, the Potency is 0.935 µM (active).

As to `c1ccc2c(Oc3nc(Nc4ccc(N5CCOCC5)cc4)c4ncn(C5CCCCC5)c4n3)cccc2c1`, the Potency entry is “inactive”.

With `C[C@H](O)[C@@H]1C(=O)N2C(C(=O)O)=C(S[C@@H]3CN[C@H](CNS(N)(=O)=O)C3)[C@@H](C)[C@@H]12`, the Potency entry is “inactive”.

With `C[C@@H]1C(=O)O[C@H]2CC34[C@H]5C[C@@H](C(C)(C)C)C36[C@H](OC(=O)[C@@H]6O)O[C@@]4(C(=O)O5)[C@]21O` (stereo partly drawn), the Potency result was “inactive”.

The nature of the next assay: Quantitative High-Throughput drug screen in 47 multiple myeloma cell lines against the NCATS MIPE library collection: L363_DSMZ cell viability assay (AID 1918984). Further: nearly all actives have a fitted effect of over 40% in size. The note with it: L363 myeloma viability, CellTiter-Glo ATP luminescence, 48 h; series mostly up to 45.8 µM. The essentials:
as §1
In the case of `CC(Cc1ccc(O)c(O)c1)(NN)C(=O)O` (stereo not drawn), the Potency result is “inactive”.

As to `NC(=O)c1ncn([C@@H]2O[C@H](CO)[C@@H](O)[C@@H]2O)c1O`, the Potency entry was “inactive”.

On to `Cc1[nH]c(C=C2C(=O)Nc3ccccc32)c(C)c1CCC(=O)O`, for which the Potency was 9.35 µM (active).

On to `COc1cc(C(=O)NC2CCN(C)CC2)ccc1Nc1ncc2c(n1)N(C1CCCC1)CCC(=O)N2C(C)C`, for which the Potency is 16.6 µM (active).

Regarding `CC(O)(C#Cc1ccc2c(c1)N(c1nc(N)ncc1Cl)CC2)c1nccs1` (stereo not drawn), the Potency is 16.6 µM (active).

For the molecule `CN1CCCN(C(=O)c2cccc(-c3ccc(C=C4C(=O)Nc5ccc(Cl)cc54)o3)c2)CC1`, the Potency was 6.62 µM (active).

As to `FC(F)(F)c1ccc(Nc2nc3ccc(Oc4ccnc(-c5ncc(C(F)(F)F)[nH]5)c4)cc3[nH]2)cc1`, the Potency is 18.7 µM (active).

With `O=C(CN1C(=O)C2(CCCC2)NC[C@H]1c1cc(F)cc(F)c1)Nc1ccc2c(c1)C[C@@]1(C2)C(=O)Nc2ncccc21`, the Potency result is “inactive”.

Take `N[C@H]1CN(c2c(F)cc3c(=O)c(C(=O)O)cn(C4C[C@@H]4F)c3c2Cl)CC12CC2` (stereo partly drawn): the Potency entry was “inactive”.

For `Cn1cc(C=CC(=O)c2cccc(F)c2)cc1C=CC(=O)NO`, the Potency was 11.8 µM (active).

In the case of `COc1ccc(Nc2nccc(NCCO)n2)cc1`, the Potency entry is “inactive”.
